Screen size: about 410,000 compounds; about 1,200 (0.29%) were called active. Another 2% or so got no clear call; they are omitted. Calls come from the whole dose curve; as a rule, active = well fitted activation curve with a large enough effect; inconclusive = small, poorly fitted or top-dose-only effect; inactive = flat fitted curve, though single readings scatter. Shown is part of a subset that was picked to be rich in actives.
assay: qHTS of Nrf2 Activators; settings: AREc32 ARE-luciferase reporter (MCF7-derived line), luminescence, 24 h; series mostly up to 46.1 µM; activation: at the top concentration; note: nearly all actives have a fitted effect of over 65% in size; for activation: % of control where 0% means no effect
Description: Many diseases have some form of oxidative stress injury and ties to inflammation, causing a host of problems for the patient. The antioxidant response element (ARE) plays an important role in alleviating the harmful effects of oxidative stress. The antioxidant response element (ARE) is a transcriptional regulatory element involved in the activation of genes coding for a number of antioxidant proteins and detoxifying enzymes. These enzymes work in concert to protect tissues from oxidative insults and chemical toxicities in human hepatocytes and immune cells. The protective effects of ARE activation are primarily triggered through Nrf2 (NF-E2-related factor) binding to and activating AREs. It is known that Nrf2 controls the production of over 250 antioxidant and detoxification proteins (Hu et al., 2006), thereby protecting tissues by increasing cellular antioxidant content and suppressing inflammatory signaling pathways. The transcription factor Nrf2 is a central link between oxidative chemicals, such as phenolic antioxidants and electrophilic compounds, and the activation of ARE. Nrf2 levels are constitutively low as a consequence of its interaction with Keap1, which targets its degradation (Zipper and Mulcahy, 2002). Electrophiles react with key cysteine residues in Keap1, releasing Nrf2 and allowing its translocation to the nucleus. Once within the nucleus, Nrf2 complexes with coactivators such as p300, and binds to the AREs to induce gene transcription of cytoprotective enzymes, resulting in the prevention of toxicity. Activation of Nrf2 protects tissues by increasing cellular antioxidant content and suppressing inflammatory signaling pathways. Identifying novel and potent Nrf2 activators by using the AREc32 cell line to detect ARE activation by small molecules will lead to the identification and development of probes to study protective pathways in multiple tissues. These specific probes are essential to study the ARE pathway, and eventually to determine whether this pathway does activate genes that could protect against a host of diseases, including cardiovascular diseases, obesity, diabetes, Alzheimer's, and Parkinson's disease.
This project's aim is to identify novel and potent Nrf2 activators by using the AREc32 cell line to detect ARE activation by small molecules, which will lead to the identification and development of probes to study the ARE pathway.
NIH Chemical Genomics Center [NCGC]
NIH Molecular Libraries Probe Centers Network [MLPCN]
Assay Submitter (PI): Curtis Klaassen, University of Kansas Medical Center
5 uL of 1000 cells/well of AREc32_Fluc cells are seeded into 1536-well plate in OPTI-MEM medium with 5% FBS. The plates are incubated overnight at 37 deg C with 5% CO2. Then through pin tool transfer, 23 nL of compounds are added to each well before a 24 hr incubation at 37 deg C with 5% CO2. After the addition of 2.5 uL of Steady-Glo. the plates are kept at RT for 30 min, before they are read on the ViewLux.
Potency is the fitted concentration of half-maximal effect.

activation, inactive:
C=CCSc1nsc(NC(=O)Nc2cccc(C(C)=O)c2)n1 -0.163% [at 9.22 µM]
CC(=O)c1cccc(NC(=O)c2nc(-c3ccccc3)n(-c3cccc(C)c3)n2)c1 4.2%
COC(=O)c1ccc2nc(-c3ccc(F)cc3)c(Cc3ccc(C)cc3)n2c1 16.6%
CCc1cccc(NC(=O)COC(=O)C2CCN(c3ccc(C(F)(F)F)cn3)CC2)c1 -0.0951%
COc1ccc(N2C(=O)CC(N3CCC(C(N)=O)CC3)C2=O)cc1 (stereo unspecified) 2.6%
O=C(Nc1cccc2cccnc12)c1cccc2c(Br)cccc12 -0.813%
Cc1ccc(Cc2nc3ccccc3nc2SCC(=O)Nc2cccc(C(F)(F)F)c2)cc1 0.184%
CCN(CC)c1cc(NC2CCCCC2)c2c3c(onc13)-c1ccccc1C2=O 0.327%
COc1ccc(S(=O)(=O)c2c(Nc3cccc(Cl)c3)sc(C(=O)c3ccccc3)c2N)cc1 5.95%
CCOC(=O)c1ccc(NC(=O)c2csc3c2CCCCC3)cc1 0.682%
CCc1cc2c(cc3c(=O)n(CC(=O)NCCc4ccc(OC)c(OC)c4)ncn32)s1 0.25%
O=S(=O)(c1ccc(C2CCCCC2)cc1)N1CCN(c2ccc(Cl)c(Cl)c2)CC1 -0.996%
CC(C)c1cc(NCc2ccccn2)n2c(nc3ccccc32)c1C#N -0.266%
COc1ccc(NC(=O)c2ccc3nc(C(C)C)oc3c2)cc1OC 9.79%
S=c1[nH]nc(CSCc2ccc(Cl)cc2Cl)n1-c1ccccc1 1.92%
O=C(COc1ccccc1F)Nc1ccc(C(=O)OCc2cc(=O)n3nc(C4CC4)sc3n2)cc1 0.695%
Cc1ccc(NC(=O)CN2C(=O)C(c3ccc(F)cc3)=NC23CCCCCC3)c(C)c1 -0.548%
COCc1c(C(=O)OCC(=O)Nc2ccc(OC(F)F)cc2)oc2ccccc12 -0.783%
O=S(=O)(c1ccc(F)cc1)N1CCN(Cc2ccccc2C(F)(F)F)CC1 -0.452%
COc1ccc(OCCCC(=O)OC(C)C(=O)Nc2ccccc2[N+](=O)[O-])cc1 (stereo unspecified) 0.218%
O=C(Nc1nc2c(s1)CCCC2)c1ccccc1F -0.692%
CCc1nn(CC(=O)NCC(C)c2ccccc2)c(=O)c2cc3occc3n12 (stereo unspecified) 3.24%
COC(=O)c1ccc2nc(-c3ccc(Cl)cc3)c(Cc3cccc(F)c3)n2c1 0.65%
O=C(Nc1c(-c2ccc(F)cc2)nc2ccccn12)c1cccc(F)c1 0.635%
Cc1ccc(NC(=O)Cn2nnc3sc4c(c3c2=O)CCC(C)C4)cc1 (stereo unspecified) -0.46%
Cc1cc2nc(-c3ccc(NC(=O)c4cc5ccccc5o4)cc3)oc2cc1C -0.225%
CCCCN(CCCNC(=O)c1cc(Nc2ccccc2OC)nc2ccccc12)c1ccccc1 0.34%
CC(OC(=O)CN1C(=O)COc2ccccc21)C(=O)NCc1ccc(F)cc1 (stereo unspecified) 0.0117%
CCOC(=O)c1ccc(CSc2nnc3cc(C)c4ccccc4n23)cc1 2.48%
Cc1cccc(NC(=O)Cn2nc(-c3ccc(Cl)cc3)c3ccccc3c2=O)c1 3.27%
S=c1[nH]nc(/C=C/c2ccccc2)o1 -1.05%
COCOc1cc(O)c(C(=O)/C=C/c2ccc(OCOC)c(OCOC)c2)c(OCOC)c1 10.4%
O=S(=O)(c1ccc(Cl)cc1)c1nnn2c1nc(NC1CCCC1)c1sccc12 -0.774%
CCOc1ccc(CC(=O)NCCc2csc3nc(-c4ccccc4F)nn23)cc1 3.54%
Cc1nc2ccc(S(=O)(=O)NC(C(=O)NCc3ccccc3Cl)C(C)C)cc2s1 (stereo unspecified) 0.669%
COc1ccc(-c2csc(-c3c(N)c(C(=O)c4ccc(OC)c(OC)c4)n4ccccc34)n2)cc1 -0.693%
CCn1c2ccccc2c2nnc(N3CCN(c4cc(C)ccc4C)CC3)nc21 -0.21%
Cc1nc(N)sc1-c1ccccc1 8.19%
Cc1ccc(-c2nc(SCc3ccc(Br)cc3)n3[nH]c(=O)cc3n2)cc1 9.22%
CN(C)C(=O)CSc1n[nH]c(-c2ccco2)n1 0.332%
COC(=O)c1cccc(Cn2nnc3sc4c(c3c2=O)CCC(C(C)(C)C)C4)c1 (stereo unspecified) 0.258%
CC(C)C(=O)Nc1nc2c(s1)CC(C(C)(C)C)CC2 (stereo unspecified) 8.99%
CCc1cc2c(cc(C(=O)OC)n2Cc2nc(-c3ccc(C)cc3)oc2C)s1 -0.393%
COc1cc2c(cc1NC(=O)COC(=O)/C=C/c1ccccc1)oc1ccccc12 4.04%
Cc1ccc2[nH]c3c(=O)n(CC(=O)NC(C)C)ncc3c2c1 -0.0426%
CCCN1CCc2nc(N3CCN(C)CC3)ncc2C1 -0.347%
CCS(=O)(=O)N1CCN(C(=O)c2cccs2)CC1 -0.56%
CCOc1cc(NC(=O)c2ccccc2C(=O)O)c(OCC)cc1NC(=O)c1ccccc1F 4.13%
CC(C)(C)OC(=O)N1CCC(c2c(C(=O)NCCc3ccsc3)cnn2-c2ccc(F)cc2F)CC1 3.21%
Cc1cc(C)nc(NS(=O)(=O)c2ccc(NC(=O)c3cc(=O)c4ccc(C)c(C)c4o3)cc2)n1 -0.437%
Cc1ccc(NC(=O)c2oc3ccccc3c2C)c([N+](=O)[O-])c1 2.17%
Cc1cc(-c2ccccc2)n2nc(-c3ccccc3)cc2n1 12.8%
Fc1cccc(-n2ncc3c2ncn2nc(-c4ccccc4Cl)nc32)c1 8.11%
O=C(CSc1nc(Nc2ccc(F)c(F)c2)c2ccccc2n1)c1ccc(Cl)cc1 4.26%
CN(C(=O)c1ccccc1)c1nccnc1C#N -0.11%
O=C(NCCc1csc(-c2ccc(C(F)(F)F)cc2)n1)C(=O)Nc1ccc(F)c(Cl)c1 0.286%
CCOc1ccc2nc(N3CCCC(C(=O)Nc4cc(C)ccc4C)C3)sc2c1 (stereo unspecified) -0.0903%
CCCOc1ccc(-c2cccc(NS(=O)(=O)c3ccccc3)c2)nn1 5.26%
O=C(CN1C(=O)COc2ccc(Cl)cc21)Nc1ccc(N2CCOCC2)cc1 -0.414%
CCOc1cc(-c2nnc(SCC(=O)NC3CCCCC3)nc2-c2ccc(OC)c(OCC)c2)ccc1OC 5.21%
COc1cccc(C(=O)NCC(=O)OCc2cc(=O)n3ccsc3n2)c1 0.717%
Cc1c(CCNC(=O)c2ccc(C(F)(F)F)cc2)sc2nc(-c3ccc(F)cc3)nn12 0.42%
O=C(c1c(F)cccc1Cl)N1CCN(S(=O)(=O)c2ccc3c(c2)OCCCO3)CC1 1.87%
Cc1csc(NC(=O)C2CCN(S(=O)(=O)c3ccccc3)CC2)n1 -0.396%
CCOc1cccc(/C=C/c2ccc3ccccc3n2)c1OC(C)=O -0.0343%
Cc1c2cnn(-c3ccccc3)c(=O)c2c(C)n1C(C)C(=O)Nc1ccc(Br)cc1F (stereo unspecified) -0.298%
COc1cccc(CNC(=O)CSc2c3c(nc4cc(Cl)ccc24)CCCC3)c1 19.1%
CCOc1ccccc1C(=O)Nc1ccc2c(c1)N(C)C(=O)c1ccccc1S2 0.563%
O=C(COC(=O)/C=C/c1nc2ccccc2s1)Nc1ccccc1Oc1ccccc1 13.2%
CN(C)c1ccc(NC(=O)c2ccncc2)c2ccccc12 0.419%
Cc1ccccc1CNC(=O)Cn1c(C)c2cnn(-c3ccccc3)c(=O)c2c1C 3.21%
FC(F)(F)c1cc(Nc2nc3ccccc3c3nncn23)ccc1Cl -0.119%
CCOC(=O)c1c(C)oc2nc(C)nc(Nc3ccc(CC)cc3)c12 0.634%
O=C(Nc1cc(-c2nc3ccccc3o2)ccc1Cl)c1cc([N+](=O)[O-])ccc1N1CCOCC1 -0.97%
COc1ccccc1NC(=O)c1cc(S(=O)(=O)NCCc2ccccc2)ccc1F -0.532%
Cc1csc2nc(COc3ccc(NC(=O)COc4ccccc4)cc3)cc(=O)n12 -0.0829%
Cc1ccc(-c2ccnc3nc(Sc4ncc(C(F)(F)F)cc4Cl)nn23)cc1 3.01%
O=S(=O)(c1cccs1)N1CCc2ccccc2C1 -0.41%
CCCOC(=O)c1c(NC(=O)c2cc3nc(-c4ccc(OC)cc4)cc(C(F)(F)F)n3n2)sc2c1CCCC2 -0.428%

Potency, active:
CN(C)c1ccnc2sc(C(=O)c3ccccc3)c(N)c12 10 µM
CCc1cccc(NC(=O)COC(=O)c2cc(=O)c3ccccc3o2)c1 14.1 µM
S=c1[nH]nc(-c2cc(-c3ccsc3)n[nH]2)n1-c1ccccc1 8.91 µM
CC(C)n1c(O)c(N=Nc2ccccn2)c2ccccc21 12.6 µM
Cc1ccccc1C(=O)OC1OC(=O)C(Cl)=C1Nc1ccccc1 (stereo unspecified) 15.8 µM
COC(=O)c1sccc1NC(=O)c1csc2c1CCCC2 11.2 µM
Brc1ccccc1C1N=C(c2ccccc2)NO1 (stereo unspecified) 6.31 µM
O=C(N/N=C/c1cccc([N+](=O)[O-])c1)c1ccncc1 12.6 µM
O=[N+]([O-])c1ccc2oc(-c3cccc(O)c3)nc2c1 6.31 µM
COc1ccc([N+](=O)[O-])cc1NC(=O)COC(=O)/C=C/c1ccco1 11.2 µM
S=c1[nH]nc(-c2ccco2)n1/N=C/c1ccccc1 10 µM
O=C(Nc1cccc2ccccc12)c1onc2c1CCCC2 12.6 µM
Cc1cc(NCc2ccco2)n2c(nc3ccccc32)c1C#N 5.01 µM
NC(=O)COC(=O)/C=C/c1ccc2ccccc2n1 15.8 µM
CCSc1nnc(-c2cc3c(s2)-c2ccccc2CC3)o1 12.6 µM
Cc1ccc(Cc2c(-c3ccco3)nc3ccc(Cl)cn23)cc1 12.6 µM
c1ccc(-c2ccnc3nc(-n4cccc4)nn23)cc1 12.6 µM
O=C(Nc1ccc(Cl)cc1)c1ccsn1 11.2 µM
O=C(Nc1cc(-c2nc3ncccc3o2)ccc1Cl)c1ccco1 6.31 µM
COc1ccc(/C=C/C(=O)c2cc(Br)ccc(=O)c2O)cc1 12.6 µM
O=c1[nH]nc(SCCS(=O)(=O)c2ccc(F)cc2)n1-c1ccccc1C(F)(F)F 11.2 µM
O=C1/C(=C/c2cccs2)CCc2ccccc21 11.2 µM
